Results taken from the supplement of paper PMC4723716.
± gives the uncertainty stated by the source. Over roughly 9,900 compounds, “viability index relative to DMSO control” has its median near 1; the lowest 2% begin near 0.85. The list comes from a sample in which the lowest values are over-represented; it also holds similar structures and randomly drawn compounds.

System: Plasmodium falciparum NF54 stage V gametocytes
Test: viability index relative to DMSO control (fraction); higher = less gametocyte killing
Details: 2.5 µM, incubation time: 72 h
Outline: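 Viability index is the count of red-stained particles in a well divided by the plate mean of solvent-only wells. Particles of 20–70 µm2 were counted in one imaged field per well after one to two hours with 3 µl of 2.5 µM MitoTracker Red CMXRos and 0.13% saponin. Before staining, P. falciparum NF54 stage V gametocytes in serum-free medium (0.75% gametocytemia, 1.25% hematocrit, 10 µl, 1,536-well plates) were kept with compound at 2.5 µM for 72 hr at 37°C under low oxygen.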

[1] = library set: Broad Institute DOS
[2] = library set: Broad Institute Blood Stage

| SMILES | viability index [1] | viability index [2] |
| --- | --- | --- |
| Cc1noc(C)c1S(=O)(=O)Nc1ccc2c(c1)C(=O)N([C@@H](C)CO)C[C@@H](C)[C@@H](CN(C)C(=O)Nc1cccc3ccccc13)OCCCC[C@H](C)O2 | 0.828 ± 0.11 | – |
| O=C(C1CCOCC1)N1CC(=O)N2[C@H](C1)[C@@H](c1ccc(C#CCc3ccccc3)cc1)[C@@H]2CO | 1.06 ± 0.041 | – |
| C[C@@H]1CN([C@H](C)CO)C(=O)CCCn2cc(nn2)CO[C@@H]1CN(C)Cc1ccccc1 | 0.986 ± 0.035 | – |
| O=C(C[C@@H]1CC[C@@H]2[C@H](COC[C@@H](O)CN2C(=O)Nc2cccc(F)c2)O1)NCCCN1CCOCC1 | 1.12 ± 0.081 | – |
| C[C@@H]1CN([C@H](C)CO)C(=O)c2cc(NC(=O)C3CCCCC3)ccc2O[C@@H](C)CCCCO[C@@H]1CN(C)C(=O)CCC(F)(F)F | 0.817 ± 0.26 | – |
| COc1ccc2c3c([C@@H](CO)N(C[C@]33CCN(CC3)C(=O)c3ccccc3)C(=O)c3ccccc3)n(C)c2c1 | 0.761 ± 0.011 | – |
| O=C(C1CCOCC1)N1CC(=O)N2[C@H](C1)[C@H](c1ccc(C#CCc3ccccc3)cc1)[C@@H]2CO | 1.09 ± 0.14 | – |
| C[C@@H]1CN([C@H](C)CO)C(=O)c2cc(NC(=O)CCC(F)(F)F)ccc2O[C@@H](C)CCCCO[C@H]1CN(C)C(=O)Nc1cccc2ccccc12 | 1.08 ± 0.036 | – |
| Cc1noc(C)c1S(=O)(=O)Nc1ccc2c(c1)C(=O)N([C@@H](C)CO)C[C@@H](C)[C@@H](CN(C)C(=O)Nc1cccc3ccccc13)OCCCC[C@@H](C)O2 | 0.893 ± 0.066 | – |
| CCC(=O)N1CC2(C1)[C@@H](c1ccc(-c3cccc(C)c3)cc1)[C@@H](CO)N2S(C)(=O)=O | 1.057 ± 0.0069 | – |
| COc1ccc2c3c([C@H](CO)N(C[C@]33CCN(CC3)C(=O)c3ccccc3)C(=O)c3ccccc3)n(C)c2c1 | 0.979 ± 0.13 | – |
| O=C(C[C@@H]1CC[C@H]2[C@@H](COC[C@@H](O)CN2C(=O)c2ccccc2F)O1)NCc1ccc(Cl)c(Cl)c1 | 1.09 ± 0.036 | – |
| COc1ccc(CN(C)C[C@@H]2OCc3cnnn3CCCC(=O)N([C@H](C)CO)C[C@@H]2C)cc1 | 0.963 ± 0.038 | – |
| CN1C(=O)c2cc(NC(=O)c3cnccn3)ccc2OC[C@H]2O[C@H](CC(=O)NCC3CCCCC3)CC[C@@H]21 | 0.959 ± 0.028 | – |
| OC[C@H]1CC[C@@H]2O[C@H](CCc3ccc(C#CCc4ccccc4)cc3)[C@H](n3cc(-c4ccccc4)nn3)C[C@@H]2O1 | – | 0.781 ± 0.043 |
| Cc1ccc(S(=O)(=O)N[C@H]2CC[C@@H](CC(=O)NCc3ccncn3)O[C@@H]2CO)cc1 | 1.01 ± 0.11 | – |
| C[C@H]1CN([C@@H](C)CO)C(=O)CCCn2nncc2CO[C@H]1CN(C)C(=O)c1ccc2ccn(C)c2c1 | 1.015 ± 0.0067 | – |
| COc1ccc2c3c([C@@H](CO)N(C[C@]33CN(C3)C(=O)c3cccc(F)c3)C(=O)c3cccc(F)c3)n(C)c2c1 | 0.848 ± 0.02 | – |
| C[C@@H]1CCCCO[C@@H](CN(C)C(=O)Nc2cccc3ccccc23)[C@H](C)CN([C@@H](C)CO)C(=O)c2cc(NC(=O)CCC(F)(F)F)ccc2O1 | 1 ± 0.061 | – |
| O=C(CN1CCOCC1)N[C@H]1CC[C@H](CCn2cc(C3CC3)nn2)O[C@@H]1CO | 1.16 ± 0.021 | – |
| COc1ccc2c3c([C@H](CO)N(CC4CC4)C[C@]33CCN(CC3)C(=O)NC3CCCC3)n(C)c2c1 | 0.955 ± 0.05 | – |
| C[C@@H]1CN([C@@H](C)CO)C(=O)c2cc(NC(=O)CCC(F)(F)F)ccc2O[C@@H](C)CCCCO[C@@H]1CN(C)C(=O)Nc1cccc2ccccc12 | 0.734 ± 0.082 | – |

| SMILES | viability index [1] | viability index [2] |
| --- | --- | --- |
| COc1ccc(NC(=O)N2C[C@@]3(C2)CN([C@@H](CO)c2[nH]c4cc(OC)ccc4c32)C(C)=O)cc1 | 1.01 ± 0.1 | – |
| COc1ccc2c3c([C@@H](CO)N(C[C@]33CCN(CC4CCOCC4)CC3)C(=O)NC(C)C)n(C)c2c1 | 0.97 ± 0.013 | – |
| Cc1nn(C)cc1NC(=O)C[C@@H]1CC[C@@H]2[C@H](COc3ccc(NC(=O)c4cccc(F)c4)cc3C(=O)N2C)O1 | 1.15 ± 0.11 | – |
| COc1ccc2c3c([C@H](CO)N(C[C@]33CN(C3)C(=O)c3cccc(F)c3)C(=O)c3cccc(F)c3)n(C)c2c1 | 1.04 ± 0.047 | – |
| COCc1cn(CC[C@@H]2CC[C@H](NC(=O)Nc3c(C)noc3C)[C@@H](CO)O2)nn1 | 1.07 ± 0.097 | – |
| CN1[C@@H]2CN(C(=O)C3CCCCC3)c3ccccc3[C@@H]2[C@@H]1CO | 1.06 ± 0.063 | – |
| COCc1cn(CC[C@H]2CC[C@@H](NC(=O)Nc3c(C)noc3C)[C@H](CO)O2)nn1 | 1.03 ± 0.051 | – |
| COc1ccc2c(c1)n(C)c1[C@H](CO)N(C[C@]3(CCN(C)CC3)c21)C(=O)c1ccc(F)cc1 | 1.05 ± 0.018 | – |
| COC(=O)c1ccc(CN2CC(=O)N3[C@H](CO)[C@@H](c4ccc(-c5cccnc5)cc4)[C@H]3C2)cc1 | 0.986 ± 0.01 | – |
| O=C(C[C@H]1CC[C@@H](NC(=O)Nc2ccc(C(F)(F)F)cc2)[C@H](CO)O1)NCc1cccc(F)c1 | 0.953 ± 0.14 | – |
| COCc1cn([C@@H]2C[C@@H]3O[C@@H](CO)CC[C@@H]3O[C@@H]2CCc2ccc(-c3ccc(OC)cc3)cc2)nn1 | – | 0.811 ± 0.063 |
| CCCN(C)C[C@H]1Oc2cc(/C=C/c3ccccc3)ccc2S(=O)(=O)N([C@H](C)CO)C[C@H]1C | 1.05 ± 0.026 | – |
| Cc1noc(C)c1S(=O)(=O)Nc1ccc2c(c1)C(=O)N([C@@H](C)CO)C[C@H](C)[C@@H](CN(C)C(=O)Nc1cccc3ccccc13)OCCCC[C@H](C)O2 | 0.984 ± 0.043 | – |
| C/C=C/c1ccc2n(c1=O)C[C@@H]1N[C@H]2[C@H](C(=O)NC2CCCC2)[C@H]1CO.C/C=C\c1ccc2n(c1=O)C[C@@H]1N[C@H]2[C@H](C(=O)NC2CCCC2)[C@H]1CO | 1.04 ± 0.018 | – |
| C[C@@H]1CN([C@@H](C)CO)C(=O)c2cc(NC(=O)C3CCCCC3)ccc2O[C@@H](C)CCCCO[C@H]1CN(C)C(=O)CCC(F)(F)F | 1.07 ± 0.071 | – |
| COc1ccc2c3c([nH]c2c1)[C@H](CO)N(C[C@]31CCN(Cc2ccncc2)CC1)C(=O)CC1CC1 | 0.934 ± 0.098 | – |
| COCc1cn([C@@H]2C[C@@H]3O[C@H](CO)CC[C@@H]3O[C@@H]2CCc2ccc(-c3ccc(OC)cc3)cc2)nn1 | – | 0.791 ± 0.041 |
| C[C@@H]1CN([C@H](C)CO)C(=O)c2cc(NC(=O)C3CCCCC3)ccc2O[C@@H](C)CCCCO[C@H]1CN(C)C(=O)CCC(F)(F)F | 1.05 ± 0.096 | – |
| COCc1cn(CC[C@H]2CC[C@H](NC(=O)Nc3c(C)noc3C)[C@@H](CO)O2)nn1 | 0.927 ± 0.067 | – |
| CCS(=O)(=O)N1CC[C@@]2(CC1)CN([C@@H](CO)c1c2c2ccc(OC)cc2n1C)C(=O)c1cccc(F)c1 | 1.02 ± 0.079 | – |
| COCc1cn(CC[C@@H]2CC[C@H](NC(=O)Nc3c(C)noc3C)[C@H](CO)O2)nn1 | 0.951 ± 0.12 | – |
